Assay outcomes: PubChem BioAssay, National Center for Advancing Translational Sciences (NCATS)
The list is not random: actives were taken first. Their share in the collection is about 2.8%.
ATXN viability: Viability Counterscreen for Primary qHTS for Inhibitors of ATXN expression; 400,000 compounds, 0.49% hits; AID 651635, 2014; S2 cells (HEK-293 line with an ATXN2-luciferase reporter) viability, CellTiter-Fluor protease fluorescence, 24 h; Potency, µM (top dose mostly 56.7 µM), hits mostly cytotoxic; note: nearly all actives have a fitted effect of over 40% in size
CtBP-E1A blk: qHTS Assay for Inhibitors of the CtBP/E1A Interaction; CtBP / adenovirus E1A interaction (AlphaScreen); AlphaScreen GST-E1A/His-CtBP binding, 1536-well; hits give low values; activity change, % (test concentration not listed); 340,000 compounds, 0.49% hits; AID 651724, 2012; in the data active = activity change below about -65%; inconclusive = mostly about -30% to -63%
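Protein mix (5X: 125 nM each GST-E1A, His-CtBP) was incubated with pinned compound 2 h at 37 deg C in dark, in 50 mM Tris pH 8.0 buffer with 300 mM NaCl. Glutathione donor and nickel acceptor beads followed; AlphaScreen signal read after 1 h.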
HepG2 viability: qHTS for Inhibitors of TGF-b: Cytotox Counterscreen; HepG2 CAGA-GFP viability, ATP luminescence, 18 h; Potency, µM (highest dose often 46.1 µM), usual class: cytotoxic; 410,000 compounds, 0.76% hits; AID 588856, 2011
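HepG2 CAGA-GFP cells (1000/well, DMEM with 1% FBS) received compound, then TGF-beta at 500 pg/mL final, and were incubated 18 hours at 37 degrees C. Viability was read by CellTiter-Glo luminescence. Media-only wells were set as complete cell-killing and DMSO as no toxicity.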
ATXN2 expr inh: Primary qHTS for Inhibitors of ATXN expression | HEK-293 ATXN2-luciferase reporter, luminescence, 24 h | Potency, µM (top dose mostly 57 µM), hits mostly inhibitors | 360,000 compounds, 0.72% hits | AID 1745845, 2022; note: nearly all actives have a fitted effect of over 55% in size
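ATXN2-luciferase reporter cells (luciferase flanked by upstream and downstream ATXN2 gene portions) were treated 24 h at 37 °C with compounds at up to 57 uM. SteadyGlo luminescence gave expression; GF-AFC fluorescence gave viability.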
Six1-Eya2 inh: qHTS Assay for Inhibitors of the Six1/Eya2 Interaction; AlphaScreen GST-Six1/His-Eya2 binding, biochemical; hits give low values; Homeobox protein SIX1 (Homo sapiens) + Protein phosphatase EYA2 (Homo sapiens), …; activity change, % (no concentration beside the values); AID 651725, 2012; 360,000 compounds, 0.56% hits; in the data active = activity change below about -65%; inconclusive = mostly about -30% to -63%
Target sequence (O00167 whole entry, looked up): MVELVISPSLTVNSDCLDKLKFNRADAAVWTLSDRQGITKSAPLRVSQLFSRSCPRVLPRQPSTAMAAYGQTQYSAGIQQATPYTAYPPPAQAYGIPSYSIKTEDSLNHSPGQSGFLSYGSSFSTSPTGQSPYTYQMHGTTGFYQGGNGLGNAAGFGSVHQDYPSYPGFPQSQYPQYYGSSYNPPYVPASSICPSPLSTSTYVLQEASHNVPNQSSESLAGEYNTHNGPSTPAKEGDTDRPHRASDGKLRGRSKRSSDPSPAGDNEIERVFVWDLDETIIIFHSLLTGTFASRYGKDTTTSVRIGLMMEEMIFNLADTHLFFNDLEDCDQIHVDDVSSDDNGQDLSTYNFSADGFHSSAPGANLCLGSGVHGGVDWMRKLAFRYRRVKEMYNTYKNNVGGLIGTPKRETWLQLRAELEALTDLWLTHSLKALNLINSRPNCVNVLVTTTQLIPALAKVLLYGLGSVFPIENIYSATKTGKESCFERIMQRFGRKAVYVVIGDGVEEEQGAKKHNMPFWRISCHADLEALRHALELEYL
Target sequence (Q15475 whole entry, looked up): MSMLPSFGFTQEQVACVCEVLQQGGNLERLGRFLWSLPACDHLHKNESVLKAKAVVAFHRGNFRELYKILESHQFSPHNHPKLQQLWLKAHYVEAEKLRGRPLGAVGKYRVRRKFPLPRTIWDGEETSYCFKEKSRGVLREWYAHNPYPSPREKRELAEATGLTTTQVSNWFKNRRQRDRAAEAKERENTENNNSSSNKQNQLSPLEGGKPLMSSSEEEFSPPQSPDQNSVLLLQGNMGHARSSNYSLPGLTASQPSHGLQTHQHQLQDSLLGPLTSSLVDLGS
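AlphaScreen luminescence read after one hour at 37 °C in darkness. Pin-transferred compounds met GST-Six1 and His-Eya2 protein (5X stock 250 nM/500 nM) plus glutathione donor and Ni-chelate acceptor beads (5X, 50 ug/mL).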
TGFb inhibitor: qHTS for Inhibitors of TGF-b; AID 588855, 2011; HepG2 CAGA-GFP TGF-b/SMAD3 reporter, GFP fluorescence, 18 h; TGF-beta stimulated, 500 pg/mL final; Potency, µM (titrated, usually from 46.1 µM), usual class: inhibitors; 410,000 compounds, 1.2% hits; note: nearly all actives have a fitted effect of over 65% in size
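Inhibition was scored as loss of TGF-beta-induced (500 pg/mL final, 18 hours, 37 degrees C) GFP in HEPG2 cells carrying a CAGA-GFP reporter, in DMEM with 1% FBS. Well GFP was summed per cell; Activity was normalised to unstimulated and stimulated DMSO wells, then concentration-response fitting.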
A number is an active result; ! = not confirmed by another sample. Unless noted, calls come from the whole dose curve; as a rule, active = well fitted curve in the direction sought with a large enough effect; inconclusive = small, poorly fitted or top-dose-only effect, or another doubt; inactive = no such curve, though single readings can be large; an effect the other way counts as inactive or inconclusive.

What do the screens show for `O=[N+]([O-])c1ccc2c(OCc3nnc(-c4ccccc4Br)o3)ncnc2c1`?
ATXN viability: inactive; CtBP-E1A blk: -84.7; HepG2 viability: inactive; ATXN2 expr inh: inactive; Six1-Eya2 inh: -69.8; TGFb inhibitor: inactive

Results for CCCCCCCCCCOC(=O)Cn1c(COc2ccccc2C)[n+](C)c2ccccc21 ?
ATXN viability: inconclusive; CtBP-E1A blk: inactive; HepG2 viability: inactive; ATXN2 expr inh: 22.4µM; Six1-Eya2 inh: inactive; TGFb inhibitor: inconclusive

Results for COc1cc(C(=O)Oc2ccc3ccc(O)cc3c2)cc(OC)c1OC ?
ATXN viability: inactive; HepG2 viability: 22.4µM; Six1-Eya2 inh: inactive; TGFb inhibitor: inconclusive

What do the screens show for `O=C(Nc1nnc([C@@H]2C[C@H](O)[C@@H](CO)O2)s1)Nc1ccc(F)cc1F`?
ATXN viability: inactive; CtBP-E1A blk: inactive; HepG2 viability: inactive; ATXN2 expr inh: inactive; Six1-Eya2 inh: inactive; TGFb inhibitor: inactive

How did Cc1c(C(=O)OC2CCCCC2)[nH]c2c1C(=O)CC(c1ccc(C(C)(C)C)cc1)C2 (configuration not stated) do in these assays?
ATXN viability: inactive; HepG2 viability: inactive; ATXN2 expr inh: inactive; TGFb inhibitor: inactive

Results for Cc1cc(C)nc(Nc2nc(C(N)c3ccccc3)cs2)n1 (configuration not stated) ?
ATXN viability: inactive; CtBP-E1A blk: -67.5; HepG2 viability: inactive; ATXN2 expr inh: inactive; Six1-Eya2 inh: -68.7; TGFb inhibitor: inactive

What do the screens show for `CC(C)C(N)c1csc(Nc2ccc(C(=O)NCCCO)cn2)n1` (configuration not stated)?
ATXN viability: inactive; CtBP-E1A blk: -75; HepG2 viability: inactive; ATXN2 expr inh: inactive; Six1-Eya2 inh: inconclusive; TGFb inhibitor: inactive

What do the screens show for `Cc1ccc(-c2c(CN3CCN(c4cccc(C)c4)C(C)C3)csc2C)cc1` (configuration not stated)?
HepG2 viability: inactive; TGFb inhibitor: inconclusive

How did CCCCCC(O)(c1ccc(OC)cc1)C(CN1CCOCC1)c1ccccc1 (configuration not stated) do in these assays?
ATXN viability: inconclusive; CtBP-E1A blk: inactive; HepG2 viability: inactive; ATXN2 expr inh: inactive; Six1-Eya2 inh: inactive; TGFb inhibitor: 13µM

Results for CCOc1ccc2nc(N3CCC(C(=O)Nc4ccccc4CC)CC3)sc2c1 ?
HepG2 viability: inactive; TGFb inhibitor: inactive

What do the screens show for `CCN(CC)C(=O)COc1ccc(-c2nnc(N3CCCCC3)c3ccccc23)cc1`?
ATXN viability: inactive; CtBP-E1A blk: inactive; HepG2 viability: inactive; ATXN2 expr inh: inactive; Six1-Eya2 inh: inactive; TGFb inhibitor: inactive

Results for Cn1cc(-c2ccc3nnc(C(F)(F)c4ccc5ncccc5c4)n3n2)cn1 ?
ATXN2 expr inh: inactive

What do the screens show for `COC(CNC(=O)c1cnn2c(C)c(Cc3ccccc3)c(C)nc12)OC`?
ATXN viability: inactive; CtBP-E1A blk: inactive; HepG2 viability: inactive; ATXN2 expr inh: inactive; Six1-Eya2 inh: inactive; TGFb inhibitor: inactive

What do the screens show for `Cn1c(-c2ccncc2)nc2cc(C(=O)N[C@H]3CCCCNC3=O)cc(NC(=O)C3CCC3)c21`?
ATXN viability: inactive

How did Cc1cccc(-c2nc3ccccc3c(=O)n2NC(=O)/C=C/c2ccc([N+](=O)[O-])cc2)c1 do in these assays?
ATXN viability: inconclusive; CtBP-E1A blk: -81.0; HepG2 viability: inactive; ATXN2 expr inh: inactive; Six1-Eya2 inh: inactive; TGFb inhibitor: inactive

What do the screens show for `CCOC(=O)c1ccccc1NC(=O)CSc1ccc(-c2ccccn2)nn1`?
ATXN viability: inconclusive; CtBP-E1A blk: -86.0; HepG2 viability: inactive; ATXN2 expr inh: 3.55µM; Six1-Eya2 inh: -84.1; TGFb inhibitor: inactive

What do the screens show for `CCN1CCN(Cc2ccc(NC(=O)c3ccc(C)c(NC(=O)c4csc(-c5ccncc5)n4)c3)cc2C(F)(F)F)CC1`?
ATXN viability: inconclusive; CtBP-E1A blk: inactive; HepG2 viability: 15.8µM; ATXN2 expr inh: inactive; Six1-Eya2 inh: inactive; TGFb inhibitor: inconclusive

Results for O=C(CSc1ccccn1)N/N=C/c1ccccc1[N+](=O)[O-] ?
ATXN viability: inactive; CtBP-E1A blk: inactive; HepG2 viability: inactive; ATXN2 expr inh: inactive; Six1-Eya2 inh: inactive; TGFb inhibitor: inactive

Results for Cn1ccc2c(N3c4ccccc4CCc4ccccc43)cc3c(c21)C1CCC3O1 (configuration not stated) ?
ATXN viability: inactive; CtBP-E1A blk: inconclusive; HepG2 viability: 7.1µM; ATXN2 expr inh: inactive; Six1-Eya2 inh: inactive; TGFb inhibitor: inconclusive

What do the screens show for `Cc1cc(OCCNCCO)cc(C)c1Cl`?
ATXN viability: inactive; CtBP-E1A blk: inactive; HepG2 viability: inactive; ATXN2 expr inh: inactive; Six1-Eya2 inh: inactive; TGFb inhibitor: inactive

What do the screens show for `CCOC(=O)[C@]12CCCC=C1N(Cc1ccc3c(c1)OCO3)C(=O)[C@H](CC(=O)NCCc1ccccc1OC)C2`?
ATXN viability: inconclusive; CtBP-E1A blk: inactive; ATXN2 expr inh: inactive; Six1-Eya2 inh: inactive

Results for CCc1cccc(NC(=O)C2Cc3ccccc3N2C(=O)c2ccccc2)c1 (configuration not stated) ?
ATXN viability: inactive; HepG2 viability: inactive; ATXN2 expr inh: inactive; TGFb inhibitor: inactive

How did COc1cc(OC)c2c(c1C(CCN1CCCC1)c1ccc(N(C)C)cc1)OC(=O)CC2c1ccc(N(C)C)cc1 (configuration not stated) do in these assays?
HepG2 viability: inactive; TGFb inhibitor: inactive

What do the screens show for `CC1=NNC(=O)/C1=C\c1cn(-c2ccccc2)nc1-c1cccs1`?
ATXN viability: 3.2µM; HepG2 viability: 7.9µM; Six1-Eya2 inh: inactive; TGFb inhibitor: 5.6µM

How did OC(COc1cccc2ccccc12)CN1CCN(c2ccc(Cl)cc2)CC1 (configuration not stated) do in these assays?
ATXN viability: inconclusive; HepG2 viability: inactive; Six1-Eya2 inh: inactive; TGFb inhibitor: 15.8µM

How did CC(=O)Nc1ccc(-c2ccnc3c2CC(C)(C(=O)Nc2cccc(OC(F)(F)F)c2)O3)cc1 (configuration not stated) do in these assays?
ATXN viability: inconclusive; CtBP-E1A blk: inactive; HepG2 viability: inactive; ATXN2 expr inh: inconclusive; Six1-Eya2 inh: inactive; TGFb inhibitor: inconclusive

Results for COCCN1CCN(C(=O)c2cnn(-c3ncc4c(n3)-c3ccc(OC)cc3CC4)c2C2CC2)CC1 ?
ATXN viability: inactive

Results for CCN(CC)CCNC(=O)c1ccc(NC(=O)c2cccc(S(=O)(=O)N3CCc4ccccc43)c2)cc1 ?
ATXN viability: inactive; CtBP-E1A blk: inactive; HepG2 viability: inactive; ATXN2 expr inh: inactive; Six1-Eya2 inh: inactive; TGFb inhibitor: inconclusive
